From PubChem BioAssay
Only some compounds are listed: those with a hit (about 12% of all), similar ones and a draw of the others.
WT yeast gro inh: growth inhibition of WT yeast, mitochondrial fusion screen; actives 2.1% (n = 190,000); inhibition, % at 10 µM; mitochondrial fusion phenotypic screen, WT strain; AID 1362; in the data active = inhibition above about 58%; tested in S. cerevisiae
CHOP inh: inhibitors of CHOP induction in ER stress response | CHO-K1 CHOP-promoter luciferase, tunicamycin-induced, 15-18 h | inhibition, % at 10 µM | actives 3.8% (n = 220,000) | AID 2732;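 active = compounds that reduced the stress-induced luciferase reporter signal by more than about 70% of percent inhibition, limit read from the data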;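 note: 0% = tunicamycin plus vehicle and 100% = wells without tunicamycin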
Lmaj promast: reduces viability of Leishmania major promastigotes | inhibition, % at 10 µM | resazurin fluorescence viability | actives 9% (n = 200,000); in the data active = inhibition above about 50%;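 note: promastigotes grown with compound for 44 hours at 28 °C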
Arbovirus anti: antivirals against arbovirus infection. arbovirus infection cell-based antiviral screen. inhibition, % at 10 µM. actives 0.37% (n = 200,000). AID 1251; in the data active = inhibition above about 30%
* = called active by the depositor; / = not tested or not shown.

SMILES	WT yeast gro inh	CHOP inh	Lmaj promast	Arbovirus anti
COc1ccc(/C=N/NC(=O)c2ccccc2F)cc1CN1CCN(c2ccc(F)cc2)CC1	8	0	67*	6
Cc1ccccc1N1C(=O)C2ON(c3ccccc3)C(c3ccco3)C2C1=O (stereo not given)	/	0	/	/
C#CCNC(=O)C1=C[C@H](c2coc3ccccc3c2=O)[C@@H](CCCO)[C@H](OCC)O1	-3	-3	-4	7
CC(C)CNC(=S)N1CCN(Cc2ccc3c(c2)OCO3)CC1	-9	21	37	5
O=C(Oc1cccc(Nc2ncnc3ccccc23)c1)c1ccccc1Cl	59*	87*	6	-3
NNc1cc(C(=O)O)ccc1Cl	/	8	/	/
O=c1c2ccccc2nc(SCc2ccccc2Cl)n1Cc1ccccc1	69*	0	18	-7
COc1cccc(C(=O)C2CCCN(Cc3cccc(-n4cccn4)c3)C2)c1 (stereo not given)	/	10	/	/
COc1cc(OC)cc(C(=O)N2CCC(N3CCN(c4ccccc4)CC3)CC2)c1	6	51	-4	-1
OCC1CCCC(n2cnc3c(=S)nc[nH]c32)O1 (stereo not given)	/	3	/	/
S=c1[nH]nc(-c2ccc(Cl)cc2)n1CCCN1CCOCC1	4	16	-5	-3
COc1cc2c(cc1NC(=O)COC(=O)C(CCSC)NC(=O)c1ccccc1Cl)oc1ccccc12 (stereo not given)	-22	7	67*	2
O=C(c1ccccc1)c1ccc(OCC(O)CN2CCN(Cc3ccccc3)CC2)cc1 (stereo not given)	-1	10	96*	15
O=C(NC1(N2CCOCC2)CC1)c1ccc(Cl)cc1	/	11	/	/
CCOC(=O)CN1C(=O)C(Sc2n[nH]c(-c3ccc(O)cc3)n2)CCc2ccccc21 (stereo not given)	-22	5	5	-19
O=C(CCl)Nc1cccc(S(=O)(=O)N2CCCCCC2)c1	-2	93*	85*	-20
Cc1ccc(-c2nnc(SCC(=O)Nc3nc4c(s3)CCCC4)n2C)cc1	/	42	11	4
COc1ccc(CCN2C(=O)NC(NC(=O)CCc3ccccc3)(C(F)(F)F)C2=O)cc1OC (stereo not given)	10	39	70*	6
Cc1cc(N/N=C/c2ccc(F)cc2)nc(NCc2ccccc2)n1	/	-12	/	/
Oc1c(/C=C/C=C/C=Nc2ccccc2)sc(=S)n1Cc1ccccc1	/	20	/	/
O=C(Nc1nc(COc2ccccc2)cs1)C12CC3CC(CC(C3)C1)C2	59*	56	100*	-15
NC(=O)C1CCCN(C(=S)Nc2cccc3ccccc23)C1 (stereo not given)	9	20	-3	-2
CCCCOC(=O)/C=C/c1c(C)[nH]c(=O)[nH]c1=O	9	46	52*	-5
O=C(Cn1nc(C(F)(F)F)c2c1CCCC2)NCc1ccco1	-11	0	10	4
O=C(c1c(F)c(F)c(F)c(F)c1F)N1CCc2ccccc21	/	/	-7	/
SMILES	WT yeast gro inh	CHOP inh	Lmaj promast	Arbovirus anti
N/C(=N\OC(=O)C1CC1)c1ccc([N+](=O)[O-])s1	/	8	/	/
Cc1cc(Cl)ccc1OC(C)C(=O)Nc1ccc([N+](=O)[O-])cn1 (stereo not given)	45	75*	46	4
Cc1ccc(NS(=O)(=O)c2ccc(Br)cc2)nc1	-7	3	-2	0
COc1ccc(NS(=O)(=O)c2cc(NC(=O)c3ccco3)ccc2N2CCCC2)cc1	22	5	82*	-6
COCCn1c(-c2cccc([N+](=O)[O-])c2)nc2c1c(=O)[nH]c(=O)n2Cc1ccccc1	-14	31	84*	10
O=C(Nc1scc(-c2ccc(F)cc2)c1C(=O)O)c1ccco1	-17	-16	-1	35*
COc1ccc(C2=C(Nc3ccc(F)cc3)c3ccccc3C2=O)cc1	1	-9	-1	-3
Oc1cccc2ccc[n+](CC(O)Cn3c4ccccc4c4ccccc43)c12 (stereo not given)	-6	8	91*	4
CCOc1ccc(N(C(C)=O)c2nc(C)cc(C)c2C#N)cc1	-1	24	-6	0
COc1cc2c(cc1NC(=O)C(C)NCc1ccccc1)oc1ccccc12 (stereo not given)	68*	-22	8	2
O=C(C1CCCN1S(=O)(=O)c1cccc2nsnc12)N1CCCCCC1 (stereo not given)	/	-3	/	/
Brc1ccc(NCc2cccc3ccccc23)nc1	18	87*	47	-2
COc1ccc(/C=N/NC(=O)CCSc2nc3ccccc3s2)cc1OC	8	5	13	-13
